Measured values: PubChem BioAssay AID1159580 (chemical genetic matrix, 2015)
Screen size: about 5,500 compounds; about 2,000 (36%) were called active. About 18% were inconclusive and are not listed. No stated cut-off is given here; in the data, active means normalized growth mostly below about 0.91 (no sharp cut-off); inconclusive means no clear call, values can overlap the other calls; inactive means mostly above about 0.92. Some of the results follow.

Assay: chemical genetic growth profiling, strain panel (AID 1159580);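 further: tested at 20 µM; growth read once vehicle control cultures reached saturation at 30 °C; 1 = growth at the plate median or of vehicle wells; lower values mean less growth of the strain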
Conditions: growth OD
[1] = S. cerevisiae deletion strains, locus YDL101C, strain DUN1, active compounds read low
[2] = S. cerevisiae deletion strains, locus YHR030C, strain SLT2, active compounds read low
[3] = S. cerevisiae deletion strains, locus YJL095W, strain BCK1, active compounds read low
[4] = S. cerevisiae deletion strains, locus YOR061W, strain CKA2, active compounds read low

Measured: normalized growth

Oc1c(Br)cc(Br)cc1C=Nc1ccc(Sc2ccccc2)nc1Sc1ccccc1
active: S. cerevisiae deletion strains, locus YDL214C, strain PRR2, active compounds read low 0.331 | S. cerevisiae deletion strains, locus YDR477W, strain SNF1, active compounds read low 0.311 | S. cerevisiae deletion strains, locus YER123W, strain YCK3, active compounds read low 0.364 | S. cerevisiae deletion strains, locus YER133W, strain GLC7, active compounds read low 0.285 | S. cerevisiae deletion strains, locus YGR040W, strain KSS1, active compounds read low 0.351 | S. cerevisiae deletion strains, locus YGR052W, strain FMP48, active compounds read low 0.196 | S. cerevisiae deletion strains, locus YGR092W, strain DBF2, active compounds read low 0.155 | [2] 0.103 | S. cerevisiae deletion strains, locus YHR079C, strain IRE1, active compounds read low 0.151 | S. cerevisiae deletion strains, locus YHR082C, strain KSP1, active compounds read low 0.155 | S. cerevisiae deletion strains, locus YHR205W, strain SCH9, active compounds read low 0.0625 | [3] 0.14 | S. cerevisiae deletion strains, locus YJL157C, strain FAR1, active compounds read low 0.208 | S. cerevisiae deletion strains, locus YJR066W, strain TOR1 (second series), active compounds read low 0.591 | S. cerevisiae deletion strains, locus YJR066W, strain TOR1, active compounds read low 0.162 | S. cerevisiae deletion strains, locus YKL048C, strain ELM1, active compounds read low 0.483 | S. cerevisiae deletion strains, locus YKL067W, strain YNK1, active compounds read low 0.24 | S. cerevisiae deletion strains, locus YKL101W, strain HSL1, active compounds read low 0.353 | S. cerevisiae deletion strains, locus YKL203C, strain TOR2, active compounds read low 0.388 | S. cerevisiae deletion strains, locus YLR113W, strain HOG1, active compounds read low 0.383 | S. cerevisiae deletion strains, locus YLR133W, strain CKI1, active compounds read low 0.226 | S. cerevisiae deletion strains, locus YLR403W, strain SFP1, active compounds read low 0.134 | S. cerevisiae deletion strains, locus YML070W, strain DAK1, active compounds read low 0.406 | S. cerevisiae deletion strains, locus YMR205C, strain PFK2 (second series), active compounds read low 0.248 | S. cerevisiae deletion strains, locus YNL020C, strain ARK1, active compounds read low 0.174 | S. cerevisiae deletion strains, locus YNL183C, strain NPR1, active compounds read low 0.236 | S. cerevisiae deletion strains, locus YNL307C, strain MCK1 (second series), active compounds read low 0.222 | S. cerevisiae deletion strains, locus YOL136C, strain PFK27, active compounds read low 0.43 | [4] 0.142 | S. cerevisiae deletion strains, locus YOR119C, strain RIO1, active compounds read low 0.313 | S. cerevisiae deletion strains, locus YOR231W, strain MKK1, active compounds read low 0.196 | S. cerevisiae deletion strains, locus YPL031C, strain PHO85, active compounds read low 0.29 | S. cerevisiae deletion strains, locus YPL153C, strain RAD53, active compounds read low 0.249 | S. cerevisiae deletion strains, locus YPL204W, strain HRR25, active compounds read low 0.311 | S. cerevisiae deletion strains, locus YPL256C, strain CLN2, active compounds read low 0.314
inactive: S. cerevisiae deletion strains, locus YAR019C, strain CDC15, active compounds read low 0.92 | S. cerevisiae deletion strains, locus YBL105C, strain PKC1, active compounds read low 0.945 | S. cerevisiae deletion strains, locus YBR135W, strain CKS1, active compounds read low 0.926 | S. cerevisiae deletion strains, locus YBR136W, strain MEC1, active compounds read low 0.945 | S. cerevisiae deletion strains, locus YBR160W, strain CDC28, active compounds read low 0.936 | S. cerevisiae deletion strains, locus YDL017W, strain CDC7, active compounds read low 0.948 | S. cerevisiae deletion strains, locus YDL028C, strain MPS1, active compounds read low 0.917 | [1] 0.969 | S. cerevisiae deletion strains, locus YDL108W, strain KIN28, active compounds read low 0.926 | S. cerevisiae deletion strains, locus YDL132W, strain cdc53, active compounds read low 0.931 | S. cerevisiae deletion strains, locus YDR052C, strain DBF4, active compounds read low 0.955 | S. cerevisiae deletion strains, locus YDR054C, strain cdc34, active compounds read low 0.927 | S. cerevisiae deletion strains, locus YDR226W, strain ADK1, active compounds read low 0.932 | S. cerevisiae deletion strains, locus YFL009W, strain cdc4, active compounds read low 0.927 | S. cerevisiae deletion strains, locus YFL029C, strain CAK1, active compounds read low 0.937 | S. cerevisiae deletion strains, locus YFR003C, strain YPI1, active compounds read low 0.94 | S. cerevisiae deletion strains, locus YFR028C, strain CDC14, active compounds read low 0.924 | S. cerevisiae deletion strains, locus YIL147C, strain SLN1, active compounds read low 0.931 | S. cerevisiae deletion strains, locus YJL128C, strain PBS2, active compounds read low 0.904 | S. cerevisiae deletion strains, locus YJR016C, strain ILV3, active compounds read low 0.953 | S. cerevisiae deletion strains, locus YKL193C, strain SDS22, active compounds read low 0.93 | S. cerevisiae deletion strains, locus YMR001C, strain CDC5, active compounds read low 0.922 | S. cerevisiae deletion strains, locus YMR277W, strain FCP1, active compounds read low 0.904 | S. cerevisiae deletion strains, locus YNL006W, strain LST8, active compounds read low 0.941 | S. cerevisiae deletion strains, locus YNL161W, strain CBK1, active compounds read low 0.945 | S. cerevisiae deletion strains, locus YNL207W, strain RIO2, active compounds read low 0.953 | S. cerevisiae deletion strains, locus YNL222W, strain SSU72, active compounds read low 0.915 | S. cerevisiae deletion strains, locus YOL078W, strain AVO1, active compounds read low 0.928 | S. cerevisiae deletion strains, locus YOR329C, strain SCD5, active compounds read low 0.951 | S. cerevisiae deletion strains, locus YPL209C, strain IPL1, active compounds read low 0.949 | S. cerevisiae deletion strains, locus YPR025C, strain CCL1, active compounds read low 0.935 | S. cerevisiae deletion strains, locus YPR106W, strain ISR1, active compounds read low 0.945 | S. cerevisiae deletion strains, locus YPR111W, strain DBF20, active compounds read low 0.915 | S. cerevisiae deletion strains, strain NNK1, active compounds read low 0.945 | S. cerevisiae deletion strains, strain TSCII, active compounds read low 0.928

CCOC(=O)NC1=C(C2CC2)C(=O)C(NC(=O)OCC)=C(C2CC2)C1=O
inactive: S. cerevisiae deletion strains, locus YAL013W, strain DEP1, active compounds read low 0.97 | S. cerevisiae deletion strains, locus YBR021W, strain FUR4, active compounds read low 0.961 | S. cerevisiae deletion strains, locus YBR229C, strain ROT2, active compounds read low 1 | S. cerevisiae deletion strains, locus YCL029C, strain bik1, active compounds read low 0.993 | S. cerevisiae deletion strains, locus YDL035C, strain GPR1, active compounds read low 1 | S. cerevisiae deletion strains, locus YDL074C, strain BRE1, active compounds read low 1.04 | [1] 1 | S. cerevisiae deletion strains, locus YDL134C, strain PPH21, active compounds read low 1 | S. cerevisiae deletion strains, locus YDL185W, strain tfp1, active compounds read low 0.98 | S. cerevisiae deletion strains, locus YDL192W, strain arf1, active compounds read low 0.991 | S. cerevisiae deletion strains, locus YDR101C, strain arx1, active compounds read low 0.993 | S. cerevisiae deletion strains, locus YDR150W, strain NUM1, active compounds read low 0.99 | S. cerevisiae deletion strains, locus YDR162C, strain NBP2, active compounds read low 1.01 | S. cerevisiae deletion strains, locus YDR318W, strain mcm21, active compounds read low 0.99 | S. cerevisiae deletion strains, locus YDR388W, active compounds read low 0.995 | S. cerevisiae deletion strains, locus YDR502C, strain sam2, active compounds read low 0.996 | S. cerevisiae deletion strains, locus YEL061C, strain CIN8, active compounds read low 0.995 | S. cerevisiae deletion strains, locus YER110C, active compounds read low 0.98 | S. cerevisiae deletion strains, locus YER155C, strain BEM2, active compounds read low 0.994 | S. cerevisiae deletion strains, locus YER167W, strain BCK2, active compounds read low 0.98 | S. cerevisiae deletion strains, locus YGL078C, strain dbp3, active compounds read low 0.983 | S. cerevisiae deletion strains, locus YGL086W, strain mad1, active compounds read low 0.982 | S. cerevisiae deletion strains, locus YGL248W, strain PDE1, active compounds read low 1 | S. cerevisiae deletion strains, locus YGR078C, strain PAC10, active compounds read low 1.01 | S. cerevisiae deletion strains, locus YGR135W, strain pre9, active compounds read low 1 | S. cerevisiae deletion strains, locus YGR229C, strain SMI1, active compounds read low 1.04 | S. cerevisiae deletion strains, locus YGR252W, strain gcn5, active compounds read low 1.02 | [2] 0.986 | S. cerevisiae deletion strains, locus YHR079C, strain IRE1 (second series), active compounds read low 0.99 | S. cerevisiae deletion strains, locus YHR094C, strain hxt1, active compounds read low 0.976 | S. cerevisiae deletion strains, locus YHR129C, strain ARP1, active compounds read low 0.999 | S. cerevisiae deletion strains, locus YHR200W, strain rpn10, active compounds read low 0.992 | S. cerevisiae deletion strains, locus YIL066C, strain RNR3, active compounds read low 1 | S. cerevisiae deletion strains, locus YIL073C, strain SPO22, active compounds read low 0.9 | S. cerevisiae deletion strains, locus YIL125W, strain kgd1, active compounds read low 0.988 | S. cerevisiae deletion strains, locus YIR030C, strain dcg1, active compounds read low 0.995 | [3] 1.05 | S. cerevisiae deletion strains, locus YJL134W, strain LCB3, active compounds read low 0.993 | S. cerevisiae deletion strains, locus YJL168C, strain set2, active compounds read low 0.993 | S. cerevisiae deletion strains, locus YJL187C, strain SWE1 (second series), active compounds read low 0.988 | S. cerevisiae deletion strains, locus YJR043C, strain POL32, active compounds read low 0.997 | S. cerevisiae deletion strains, locus YJR075W, strain HOC1, active compounds read low 0.999 | S. cerevisiae deletion strains, locus YKL009W, strain mrt4, active compounds read low 0.973 | S. cerevisiae deletion strains, locus YKL068W, active compounds read low 0.98 | S. cerevisiae deletion strains, locus YKL085W, strain MDH1 (second series), active compounds read low 0.984 | S. cerevisiae deletion strains, locus YKL085W, strain MDH1, active compounds read low 0.984 | S. cerevisiae deletion strains, locus YKL190W, strain CNB1, active compounds read low 0.994 | S. cerevisiae deletion strains, locus YKR001C, strain vps1, active compounds read low 0.989 | S. cerevisiae deletion strains, locus YLR039C, strain RIC1, active compounds read low 0.96 | S. cerevisiae deletion strains, locus YLR058C, strain SHM2, active compounds read low 0.984 | S. cerevisiae deletion strains, locus YLR102C, strain apc9, active compounds read low 0.992 | S. cerevisiae deletion strains, locus YLR262C, strain YPT6, active compounds read low 1.01 | S. cerevisiae deletion strains, locus YLR268W, strain sec22, active compounds read low 1.01 | S. cerevisiae deletion strains, locus YLR330W, strain CHS5, active compounds read low 0.989 | S. cerevisiae deletion strains, locus YLR342W, strain FKS1 (second series), active compounds read low 0.976 | S. cerevisiae deletion strains, locus YLR371W, strain rom2, active compounds read low 0.976 | S. cerevisiae deletion strains, locus YLR418C, strain cdc73, active compounds read low 1.03 | S. cerevisiae deletion strains, locus YML016C, strain PPZ1, active compounds read low 0.99 | S. cerevisiae deletion strains, locus YML032C, strain rad52, active compounds read low 0.985 | S. cerevisiae deletion strains, locus YML124C, strain tub3, active compounds read low 0.988 | S. cerevisiae deletion strains, locus YMR078C, strain ctf18, active compounds read low 0.993 | S. cerevisiae deletion strains, locus YMR223W, strain ubp8, active compounds read low 0.979 | S. cerevisiae deletion strains, locus YMR263W, strain SAP30, active compounds read low 1.01 | S. cerevisiae deletion strains, locus YMR307W, strain GAS1, active compounds read low 0.999 | S. cerevisiae deletion strains, locus YNL067W, strain RPL9B, active compounds read low 1.03 | S. cerevisiae deletion strains, locus YNL128W, strain TEP1, active compounds read low 1.01 | S. cerevisiae deletion strains, locus YNL153C, strain GIM3, active compounds read low 1.01 | S. cerevisiae deletion strains, locus YNL233W, strain BNI4, active compounds read low 1.01 | S. cerevisiae deletion strains, locus YNL250W, strain rad50, active compounds read low 0.981 | S. cerevisiae deletion strains, locus YNL271C, strain bni1, active compounds read low 0.984 | S. cerevisiae deletion strains, locus YNL298W, strain CLA4, active compounds read low 0.985 | S. cerevisiae deletion strains, locus YNL307C, strain MCK1, active compounds read low 0.985 | S. cerevisiae deletion strains, locus YNL322C, strain KRE1, active compounds read low 0.998 | S. cerevisiae deletion strains, locus YNR052C, strain pop2, active compounds read low 0.98 | S. cerevisiae deletion strains, locus YOL006C, strain TOP1, active compounds read low 1.1 | S. cerevisiae deletion strains, locus YOL012C, strain htz1 1.15 | S. cerevisiae deletion strains, locus YOL147C, strain pex11, active compounds read low 0.986 | [4] 1 | S. cerevisiae deletion strains, locus YOR069W, strain VPS5, active compounds read low 0.995 | S. cerevisiae deletion strains, locus YOR136W, strain idh2, active compounds read low 0.983 | S. cerevisiae deletion strains, locus YOR144C, strain elg1, active compounds read low 1 | S. cerevisiae deletion strains, locus YOR184W, strain ser1, active compounds read low 0.974 | S. cerevisiae deletion strains, locus YOR316C, strain cot1, active compounds read low 0.985 | S. cerevisiae deletion strains, locus YPL055C, strain LGE1, active compounds read low 1.04 | S. cerevisiae deletion strains, locus YPL241C, strain CIN2, active compounds read low 0.999 | S. cerevisiae deletion strains, locus YPR119W, strain clb2, active compounds read low 0.988 | S. cerevisiae deletion strains, locus YPR141C, strain kar3, active compounds read low 0.984 | S. cerevisiae deletion strains, locus YPR163C, strain tif3, active compounds read low 0.988 | S. cerevisiae deletion strains, locus YPR167C, strain met16, active compounds read low 1 | S. cerevisiae deletion strains, strain wtn01, active compounds read low 0.995 | S. cerevisiae strains, strain wild type, active compounds read low 0.995
